Experimental data reported in PubChem BioAssay AID488784 (Sanford-Burnham Center for Chemical Genomics, 2010).
The whole screen tested about 1,000 compounds, of which about 700 (70%) were called active. So high a share suggests a set chosen from earlier hits. Only a sample is shown. Unmarked numbers belong to inactive results. No stated cut-off is given here; in the data, active means inhibition above about 50%; inactive means the rest.

Experiment: CASP1-PYCARD signaling inhibition in yeast, confirmatory test, counterassay for NLRP3 inhibitor program, one-dose (AID 488784)
Details: yeast expressing Caspase-1-ASC, luminescence counter screen; at 10 µM; hits give high values

SMILES	inhibition
Cc1cc(C)c(/C=C2\C(=O)Nc3ccccc32)[nH]1	40.2%
Cc1ccc(OCc2nc(C#N)c(N3CCCC3)o2)cc1	71.8% (active)
Cc1ccc(OCc2nc3ccccc3n2C)cc1	76.5% (active)
CCOC(=O)c1c(C)[nH]c(C(=O)COc2ccc3c(c2)OCO3)c1C	66.8% (active)
CC(=NCc1ccc2c(c1)OCO2)C1=C(O)c2ccccc2C1=O	60.2% (active)
O=[N+]([O-])c1c(NCCO)cc(Sc2nc3ccccc3s2)c2nonc12	65.5% (active)
Cn1c(=O)c(C(=O)Nc2ncccn2)c(O)c2ccccc21	49.2%
O=C(Oc1c(-c2ccco2)oc2ccccc2c1=O)c1cccnc1	58.5% (active)
CCCN(CC1CC1)C(=S)NC(=O)c1ccccc1Br	53.1% (active)
O=[N+]([O-])c1cccc(/C=N/Nc2ncc(Br)cn2)c1	62.5% (active)
Cc1ccc(CSc2nsc(C)c2C#N)cc1	60% (active)
CCc1noc(C)c1C(=O)Nc1nc2ccc(OC)cc2s1	76.8% (active)
CC1(C)CCSC(/C=C/c2ccccc2)=N1	91.5% (active)
COc1ccccc1OCc1nc2ccccc2s1	48.7%
Fc1ccccc1-c1cc2cc3c(cc2cn1)OCO3	51% (active)
O=C(Nc1ccccc1Cl)/C(Cl)=C(\Cl)S(=O)c1ccccc1 (stereo unspecified)	98.8% (active)
CN=C1C=C/C(=N/N=c2\ccn(O)cc2C)C=C1C	53.3% (active)
C[C@@H]1C[C@@H]2O[C@H]2/C=C\C=C\C(=O)Cc2c(Cl)c(O)cc(O)c2C(=O)O1	48.6%
O=C(Nc1ccc2oc(-c3ccccc3F)nc2c1)c1ccco1	72.2% (active)
CC(C)n1c(COc2ccccc2)nc2ccccc21	59.4% (active)
CCN(CC)c1ccc(/C=N/Nc2nc(C)cc(C)n2)c(O)c1	55% (active)
Cc1cccc(NC(=S)NC(=O)c2ccc(Br)o2)c1	76.2% (active)
Oc1ccc(Br)cc1/C=N/Nc1ccccn1	37.1%
Cn1c(=NC(=O)c2ccco2)sc2cccc(F)c21	25%
Cc1cc(C)nc(NC(=O)Nc2ccccc2C(F)(F)F)n1	55.5% (active)
CC(C)C(=O)N1CCN(CCN=CC2=C(O)CC(c3ccco3)CC2=O)CC1 (stereo unspecified)	55.2% (active)

SMILES	inhibition
CCCNc1ncnc2sc(C)c(C)c12	50.8% (active)
CCc1cc(C(=O)Nc2nnc(C3CC3)s2)sc1C	55.5% (active)
COc1ccccc1C(=O)Nc1ccc(NC(=O)c2ccco2)c(C)c1	47.5%
CCSc1nc2sc3c(c2c(=O)n1-c1ccc(C)cc1)CCN(C)C3	33.2%
Cc1c(C(=O)N2CCCc3ccccc32)oc2ccccc12	49.6%
O=C(CC(O)(C(F)(F)F)C(F)(F)F)Nc1ccc(Cl)c(Cl)c1	99.2% (active)
CN(C)c1ccnc2sc(C(=O)c3ccccc3)c(N)c12	70.2% (active)
O=C(NCc1ccc2c(c1)OCO2)c1c(O)nc2sccn2c1=O	36.7%
CC(=O)[C@@]12O[C@@H]1C[C@H]1[C@@H]3CC[C@H]4C[C@@H](O)CC[C@]4(C)[C@H]3CC[C@@]12C	53% (active)
Cc1ccc2cccc(S(=O)(=O)N3CCN(c4ccccc4F)CC3)c2n1	52.6% (active)
Cc1ccc(-c2nn(C(C)(C)C)c3ncnc(N)c23)cc1	96.3% (active)
N#Cc1nc(Cc2ccccc2)oc1NCCc1ccccc1	56.8% (active)
O=[N+]([O-])/C=C/c1ccc2c(ccn2Cc2ccccc2)c1	99.7% (active)
Cc1cc(C(=O)COc2ccc(Br)cc2F)c(C)n1C1CC1	60.1% (active)
Oc1c(Cl)cc(Cl)c(Cl)c1Cc1c(O)c(Cl)cc(Cl)c1Cl	99.3% (active)
CC(C)Sc1ncnc2c1cnn2-c1ccccc1	40.6%
O=C(CSc1ncnc2c1oc1ccccc12)NC1CCCC1	39.4%
Cc1ccc(O)c(NC(=O)c2cc(-c3ccco3)on2)c1	61.9% (active)
Cc1ccnc(Nc2nc3ccccc3s2)n1	21.8%
O=C1CSC(=S)N1c1ccc(O)cc1	79.7% (active)
O=C(CSc1ccc(-c2ccc(-n3cccn3)cc2)nn1)Nc1ccc([N+](=O)[O-])cc1	11.2%
O=C(Nc1ccc(Oc2ccccc2)cc1)c1ccco1	45.2%
COc1cc(N2C(=O)CSC2=S)cc(OC)c1OC	45.7%
O=C(COc1ccccc1F)Nc1nc(-c2ccccn2)cs1	65% (active)
Nc1c(-c2cccc(Cl)c2)cnn1-c1cccc([N+](=O)[O-])c1	53% (active)
